Results taken from ChEMBL document CHEMBL4513154, “CO-ADD screening of Jain University (India) compounds”.
Entries with a potency or affinity are not part of this list.

What was measured:
Klebsiella pneumoniae = conditions: Concentration 32 ug.mL-1; ASSAY_TEST Inhibition of Bacterial Growth; detection method Absorption (OD600); MEDIA CAMHB; plate type 384well; NBS; CORNING #3640; time 18 hr
Candida albicans = conditions: 32 ug/mL
Cryptococcus neoformans = conditions: Concentration 32 ug.mL-1; ASSAY_TEST Inhibition of Fungal Growth; detection method Resazurin; Absorption (OD600-OD570); plate type 384well; NBS; CORNING #3640

Work on `Clc1ccc(Cn2c(-c3cscn3)nc3c(Cl)cccc32)cn1` yielded an Inhibition (Klebsiella pneumoniae) of 14.39%, an Inhibition (Candida albicans) of 1.41% and an Inhibition (Cryptococcus neoformans) of -19.98%.

Compound `Clc1ccc(Cn2c(-c3cscn3)nc3ccccc32)cn1` has an Inhibition (Klebsiella pneumoniae) of 12.39%, an Inhibition (Candida albicans) of 0.69% and an Inhibition (Cryptococcus neoformans) of -39.39%.

`Clc1ccc2c(c1)nc(-c1cscn1)n2Cc1ccc(Cl)nc1` was tested, and the Inhibition (Klebsiella pneumoniae) was -1.17%, the Inhibition (Candida albicans) was 2.99% and the Inhibition (Cryptococcus neoformans) was -29.64%.
